{"source": "PubChem BioAssay (Tox21)", "note": "Several values for one entry are separate records, joined by “and”; a condition that tells them apart may be missing. Equal values may be shown once. Records with an inconclusive call do not appear. Unmarked numbers belong to inactive results. Activity calls are given as the source filed them. The call rests on the fitted dose curve. On the % scale 0 is the no-effect control and ±100 the full control effect; potency means the concentration at half of the fitted maximal effect."}
{"biological_target": "Acetylcholinesterase (Homo sapiens) (UniProt P22303)", "sequence (P22303 whole entry, looked up)": "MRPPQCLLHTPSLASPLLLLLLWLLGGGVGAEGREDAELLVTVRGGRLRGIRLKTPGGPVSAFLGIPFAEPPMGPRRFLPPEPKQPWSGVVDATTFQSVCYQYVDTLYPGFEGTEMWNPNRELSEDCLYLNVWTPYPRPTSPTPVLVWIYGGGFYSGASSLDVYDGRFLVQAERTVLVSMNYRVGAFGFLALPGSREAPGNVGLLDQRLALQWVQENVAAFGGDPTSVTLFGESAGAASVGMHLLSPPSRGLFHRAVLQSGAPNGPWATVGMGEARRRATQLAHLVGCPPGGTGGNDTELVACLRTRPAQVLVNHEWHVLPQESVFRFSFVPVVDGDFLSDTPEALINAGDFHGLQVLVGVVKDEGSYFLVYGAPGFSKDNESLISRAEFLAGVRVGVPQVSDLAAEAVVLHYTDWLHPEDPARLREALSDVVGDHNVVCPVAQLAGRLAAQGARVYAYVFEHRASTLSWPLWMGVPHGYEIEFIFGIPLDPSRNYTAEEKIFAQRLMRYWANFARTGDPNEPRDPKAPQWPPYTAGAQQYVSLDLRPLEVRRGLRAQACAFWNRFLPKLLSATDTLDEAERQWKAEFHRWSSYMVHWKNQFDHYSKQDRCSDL", "test": "Acetylcholinesterase (AChE) small molecule antagonists: colormetric cell-based qHTS assay (AID 1347395); further: nearly all actives have a fitted effect of over 30% in size", "conditions": "SH-SY5Y cells AChE activity, colorimetric (Ellman); series mostly up to 115 µM; activity, negative = inhibition: at the top concentration", "outline": "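SH-SY5Y cells attached overnight, exposed to compound 30 min at 37 C, then given DTNB/acetylthiocholine; after 90 min at 37 C, colorimetric thiocholine read gives cellular AChE activity.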"}
{"smiles": "Cc1nn(C)c(Oc2ccccc2)c1/C=N/OCc1ccc(C(=O)OC(C)(C)C)cc1", "activity, negative = inhibition": "4.72%"}
{"smiles": "O=C(O)c1nc(Cl)c(Cl)c(Cl)c1Cl", "activity, negative = inhibition": "-0.185%"}
{"smiles": "O=C1c2ccccc2C(=O)C1c1ccc(Br)cc1", "activity, negative = inhibition": "-1.94% [at 52.9 µM]"}
{"smiles": "CC(C)(Oc1ccc(CCNC(=O)c2ccc(Cl)cc2)cc1)C(=O)O", "Potency": "inactive"}
{"smiles": "C[Si]1(C)O[Si](C)(C)O[Si](C)(C)O[Si](C)(C)O1", "Potency": "inactive"}
{"smiles": "CC(C)C(=O)OC/C=C/c1ccccc1", "activity, negative = inhibition": "-2.32%"}
{"smiles": "CC(=O)[C@H]1CC[C@H]2[C@@H]3CCC4=CC(=O)CC[C@]4(C)[C@H]3CC[C@]12C", "Potency": "39.7 µM (active) and 35.6 µM (active)"}
{"smiles": "c1cnc2c(n1)CCCC2", "activity, negative = inhibition": "1.72%"}
{"smiles": "O=C1OC(c2ccc(O)cc2)(c2ccc(O)cc2)c2ccccc21", "Potency": "35.6 µM (active) and 24.5 µM (active)"}
{"smiles": "Cc1ccccc1OCC(O)CO", "note": "(stereo unspecified)", "activity, negative = inhibition": "1.01% [at 52.9 µM]"}
{"smiles": "CCCCCCCC/C=C\\CCCCCCCCN", "activity, negative = inhibition": "-0.44% [at 52.9 µM]"}
{"smiles": "CCOC(=O)C1=NN(c2ccccc2)C(=O)C1", "activity, negative = inhibition": "-6.85%"}
{"smiles": "Nc1ncnc2nc[nH]c12", "Potency": "inactive"}
{"smiles": "Cc1onc(-c2ccccc2)c1C(=O)Cl", "activity, negative = inhibition": "3.62% [at 52.9 µM]"}
{"smiles": "CCCCCC(CC)OC(=O)CCCOc1ccc(Cl)cc1Cl", "note": "(stereo unspecified)", "activity, negative = inhibition": "1.62%"}
{"smiles": "Cc1ccc(S(=O)(=O)NC(=O)NC2CCCCCCC2)cc1", "activity, negative = inhibition": "1.37% [at 52.9 µM]"}
{"smiles": "OC[C@@H](O)C(O)[C@@H](O)CO", "note": "(stereo partly specified)", "activity, negative = inhibition": "2.85%"}
{"smiles": "CO[C@@]1(NC(=O)C(C(=O)O)c2ccc(O)cc2)C(=O)N2C(C(=O)O)=C(CSc3nnnn3C)CO[C@@H]21", "note": "(stereo partly specified)", "activity, negative = inhibition": "1.3% [at 52.9 µM]"}
{"smiles": "CC(C)C(C)(C)C(C)(C)C(C)(C)S", "activity, negative = inhibition": "-17.5%"}
{"smiles": "CCCCCCCCCCCCI", "activity, negative = inhibition": "-1.31%"}
{"smiles": "COc1ccc(COC(C)=O)cc1", "Potency": "inactive"}
